Measurements: article PMC9911399, “Two distinct binding modes provide the RNA-binding protein RbFox with extraordinary sequence specificity”
Substitutions are numbered along the chain they refer to; changes in the protein carry UniProt numbers. Over roughly 16,000 sequences, “ka relative to ugcaugu” has its median near 0.0091; the highest 2% begin near 0.032. For the sample, the highest values were picked, then their nearest neighbours and some sequences at random.

B1: GUGAUCC (DNA:RNA)
RNA: GGGAGACCGGAAUUCAGAUUGUCCGUGAUCCUUAAAUCCCGUCGUAGCCACCA
DNA 1: CAATCTGAATTCCGGTCTCCC
DNA 2: TGGTGGCTACGACGGGATT
B2: AGGGUCU (DNA:RNA)
RNA: B1 RNA with G25A, U26G, A28G, C31U
DNA 1: CAATCTGAATTCCGGTCTCCC
DNA 2: TGGTGGCTACGACGGGATT
B3: GCUUUGC (DNA:RNA)
RNA: B1 RNA with U26C, G27U, A28U, C30G
DNA 1: CAATCTGAATTCCGGTCTCCC
DNA 2: TGGTGGCTACGACGGGATT
B4: CGCUUGC (DNA:RNA)
RNA: B1 RNA with G25C, U26G, G27C, A28U, C30G
DNA 1: CAATCTGAATTCCGGTCTCCC
DNA 2: TGGTGGCTACGACGGGATT
B5: CGUUGCA (DNA:RNA)
RNA: B1 RNA with G25C, U26G, G27U, A28U, U29G, C31A
DNA 1: CAATCTGAATTCCGGTCTCCC
DNA 2: TGGTGGCTACGACGGGATT
B6: GUCCGCU (DNA:RNA)
RNA: B1 RNA with G27C, A28C, U29G, C31U
DNA 1: CAATCTGAATTCCGGTCTCCC
DNA 2: TGGTGGCTACGACGGGATT
B7: CCGCUUG (DNA:RNA)
RNA: B1 RNA with G25C, U26C, A28C, C30U, C31G
DNA 1: CAATCTGAATTCCGGTCTCCC
DNA 2: TGGTGGCTACGACGGGATT
B8: GCUUGCA (DNA:RNA)
RNA: B1 RNA with U26C, G27U, A28U, U29G, C31A
DNA 1: CAATCTGAATTCCGGTCTCCC
DNA 2: TGGTGGCTACGACGGGATT
B9: GCUUGCU (DNA:RNA)
RNA: B1 RNA with U26C, G27U, A28U, U29G, C31U
DNA 1: CAATCTGAATTCCGGTCTCCC
DNA 2: TGGTGGCTACGACGGGATT
B10: GCUUGCG (DNA:RNA)
RNA: B1 RNA with U26C, G27U, A28U, U29G, C31G
DNA 1: CAATCTGAATTCCGGTCTCCC
DNA 2: TGGTGGCTACGACGGGATT
B11: GCUUAAA (DNA:RNA)
RNA: B1 RNA with U26C, G27U, A28U, U29A, C30A, C31A
DNA 1: CAATCTGAATTCCGGTCTCCC
DNA 2: TGGTGGCTACGACGGGATT
B12: UAAGGUC (DNA:RNA)
RNA: B1 RNA with G25U, U26A, G27A, A28G, U29G, C30U
DNA 1: CAATCTGAATTCCGGTCTCCC
DNA 2: TGGTGGCTACGACGGGATT
B13: UACUCGA (DNA:RNA)
RNA: GGGAGACCGGAAUUCAGAUUGUCCUACUCGAUUAAAUCCCGUCGUAGCCACCA
DNA 1: CAATCTGAATTCCGGTCTCCC
DNA 2: TGGTGGCTACGACGGGATT
B14: AUACUGG (DNA:RNA)
RNA: B1 RNA with G25A, G27A, A28C, C30G, C31G
DNA 1: CAATCTGAATTCCGGTCTCCC
DNA 2: TGGTGGCTACGACGGGATT
B15: GUUACCU (DNA:RNA)
RNA: B1 RNA with G27U, U29C, C31U
DNA 1: CAATCTGAATTCCGGTCTCCC
DNA 2: TGGTGGCTACGACGGGATT
B16: CCCUACU (DNA:RNA)
RNA: B13 RNA with U25C, A26C, C29A, G30C, A31U
DNA 1: CAATCTGAATTCCGGTCTCCC
DNA 2: TGGTGGCTACGACGGGATT
B17: CUGGUCC (DNA:RNA)
RNA: B1 RNA with G25C, A28G
DNA 1: CAATCTGAATTCCGGTCTCCC
DNA 2: TGGTGGCTACGACGGGATT
B18: UGGGUCA (DNA:RNA)
RNA: B1 RNA with G25U, U26G, A28G, C31A
DNA 1: CAATCTGAATTCCGGTCTCCC
DNA 2: TGGTGGCTACGACGGGATT
B19: UGGGUCC (DNA:RNA)
RNA: B1 RNA with G25U, U26G, A28G
DNA 1: CAATCTGAATTCCGGTCTCCC
DNA 2: TGGTGGCTACGACGGGATT
B20: UGGUCCG (DNA:RNA)
RNA: B13 RNA with A26G, C27G, G30C, A31G
DNA 1: CAATCTGAATTCCGGTCTCCC
DNA 2: TGGTGGCTACGACGGGATT
B21: UGGGACC (DNA:RNA)
RNA: B1 RNA with G25U, U26G, A28G, U29A
DNA 1: CAATCTGAATTCCGGTCTCCC
DNA 2: TGGTGGCTACGACGGGATT
B22: UGGGUCG (DNA:RNA)
RNA: B1 RNA with G25U, U26G, A28G, C31G
DNA 1: CAATCTGAATTCCGGTCTCCC
DNA 2: TGGTGGCTACGACGGGATT
B23: UCAAUCC (DNA:RNA)
RNA: B1 RNA with G25U, U26C, G27A
DNA 1: CAATCTGAATTCCGGTCTCCC
DNA 2: TGGTGGCTACGACGGGATT
B24: UAUUGCC (DNA:RNA)
RNA: B13 RNA with C27U, C29G, G30C, A31C
DNA 1: CAATCTGAATTCCGGTCTCCC
DNA 2: TGGTGGCTACGACGGGATT
B25: UGUUAGC (DNA:RNA)
RNA: B13 RNA with A26G, C27U, C29A, A31C
DNA 1: CAATCTGAATTCCGGTCTCCC
DNA 2: TGGTGGCTACGACGGGATT
B26: GACUGAA (DNA:RNA)
RNA: B13 RNA with U25G, C29G, G30A
DNA 1: CAATCTGAATTCCGGTCTCCC
DNA 2: TGGTGGCTACGACGGGATT
B27: UUCAGCC (DNA:RNA)
RNA: B1 RNA with G25U, G27C, U29G
DNA 1: CAATCTGAATTCCGGTCTCCC
DNA 2: TGGTGGCTACGACGGGATT
B28: ACCUUCG (DNA:RNA)
RNA: B1 RNA with G25A, U26C, G27C, A28U, C31G
DNA 1: CAATCTGAATTCCGGTCTCCC
DNA 2: TGGTGGCTACGACGGGATT
B29: ACCUAAG (DNA:RNA)
RNA: B13 RNA with U25A, A26C, C29A, G30A, A31G
DNA 1: CAATCTGAATTCCGGTCTCCC
DNA 2: TGGTGGCTACGACGGGATT
B30: UUACAAU (DNA:RNA)
RNA: B1 RNA with G25U, G27A, A28C, U29A, C30A, C31U
DNA 1: CAATCTGAATTCCGGTCTCCC
DNA 2: TGGTGGCTACGACGGGATT
B31: GAUUGAC (DNA:RNA)
RNA: B1 RNA with U26A, G27U, A28U, U29G, C30A
DNA 1: CAATCTGAATTCCGGTCTCCC
DNA 2: TGGTGGCTACGACGGGATT

biological target: T1, RBFOX1 RRM (Homo sapiens, UniProt Q9NWB1 109-208); experiment: EMSA; HiTS-Eq, 1 nM pool, 10 min; buffer printed only for the single-RNA assays: 10 mM Tris pH 7.5, 150 mM NaCl, 3.4 mM EDTA, 0.001% NP-40, 30 C; conditions: tags: His6 N-terminal (pET28a); label: 5' 32P
T1 sequence: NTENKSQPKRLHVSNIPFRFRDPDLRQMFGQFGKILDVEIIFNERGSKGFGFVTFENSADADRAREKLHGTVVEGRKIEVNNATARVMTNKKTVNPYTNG
In short: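 Purified wild-type or mutant RbFox RRM at increasing concentrations was equilibrated with 1 nM of 5′-radiolabelled RNA carrying 7 randomized nucleotides for 10 min in 50 µL. Unbound RNA was separated by 8% native PAGE and sequenced. Relative association constants came from read-count changes of each RNA species compared with the control reaction, normalised to the cognate motif.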

Question: With B1 as the binder, how does the binding signal read?
Answer: 0.0187 KA relative to UGCAUGU

Question: B2 was tested. Which binding signal did it give?
Answer: 0.0254 KA relative to UGCAUGU

Question: With B3 as the binder, how does the binding signal read?
Answer: 0.0232 KA relative to UGCAUGU

Question: Which binding signal does the source give for B4 here?
Answer: 0.032 KA relative to UGCAUGU

Question: Which binding signal does the source give for B5 here?
Answer: 0.0228 KA relative to UGCAUGU

Question: With B6 as the binder, how does the binding signal read?
Answer: 0.0113 KA relative to UGCAUGU

Question: With B7 as the binder, how does the binding signal read?
Answer: 0.0253 KA relative to UGCAUGU

Question: B8 was tested. Which binding signal did it give?
Answer: 0.0329 KA relative to UGCAUGU

Question: Which binding signal does the source give for B9 here?
Answer: 0.0354 KA relative to UGCAUGU

Question: How did the binding signal turn out when B10 was run?
Answer: 0.0193 KA relative to UGCAUGU

Question: Which binding signal does the source give for B11 here?
Answer: 0.00504 KA relative to UGCAUGU

Question: How did the binding signal turn out when B12 was run?
Answer: 0.0168 KA relative to UGCAUGU

Question: For B13, which binding signal is on record?
Answer: 0.0112 KA relative to UGCAUGU

Question: With B14 as the binder, how does the binding signal read?
Answer: 0.00795 KA relative to UGCAUGU

Question: B15 was tested. Which binding signal did it give?
Answer: 0.00787 KA relative to UGCAUGU

Question: For B16, which binding signal is on record?
Answer: 0.00609 KA relative to UGCAUGU

Question: Which binding signal does the source give for B17 here?
Answer: 0.0227 KA relative to UGCAUGU

Question: For B18, which binding signal is on record?
Answer: 0.0232 KA relative to UGCAUGU

Question: B19 was tested. Which binding signal did it give?
Answer: 0.0332 KA relative to UGCAUGU

Question: For B20, which binding signal is on record?
Answer: 0.017 KA relative to UGCAUGU

Question: How did the binding signal turn out when B21 was run?
Answer: 0.0142 KA relative to UGCAUGU

Question: How did the binding signal turn out when B22 was run?
Answer: 0.0407 KA relative to UGCAUGU

Question: How did the binding signal turn out when B23 was run?
Answer: 0.00161 KA relative to UGCAUGU

Question: How did the binding signal turn out when B24 was run?
Answer: 0.012 KA relative to UGCAUGU

Question: For B25, which binding signal is on record?
Answer: 0.0176 KA relative to UGCAUGU

Question: Which binding signal does the source give for B26 here?
Answer: 0.0274 KA relative to UGCAUGU

Question: For B27, which binding signal is on record?
Answer: 0.0103 KA relative to UGCAUGU

Question: B28 was tested. Which binding signal did it give?
Answer: 0.00839 KA relative to UGCAUGU

Question: For B29, which binding signal is on record?
Answer: 0.00359 KA relative to UGCAUGU

Question: For B30, which binding signal is on record?
Answer: 0.00107 KA relative to UGCAUGU

Question: With B31 as the binder, how does the binding signal read?
Answer: 0.0228 KA relative to UGCAUGU
